Among the data in PubChem BioAssay AID1259374 (The Scripps Research Institute Molecular Screening Center, 2018) are inhibition values, retold here.

Hit rate of the full screen: of about 650,000 compounds, about 5,900 (0.91%) were called active. The full list was thinned out, with actives kept by preference. Unmarked numbers belong to inactive results. No stated cut-off is given here; in the data, active means inhibition above about 50%; inactive means the rest.

Chain of Microphthalmia-associated transcription factor (Homo sapiens) (O75030 whole entry, looked up): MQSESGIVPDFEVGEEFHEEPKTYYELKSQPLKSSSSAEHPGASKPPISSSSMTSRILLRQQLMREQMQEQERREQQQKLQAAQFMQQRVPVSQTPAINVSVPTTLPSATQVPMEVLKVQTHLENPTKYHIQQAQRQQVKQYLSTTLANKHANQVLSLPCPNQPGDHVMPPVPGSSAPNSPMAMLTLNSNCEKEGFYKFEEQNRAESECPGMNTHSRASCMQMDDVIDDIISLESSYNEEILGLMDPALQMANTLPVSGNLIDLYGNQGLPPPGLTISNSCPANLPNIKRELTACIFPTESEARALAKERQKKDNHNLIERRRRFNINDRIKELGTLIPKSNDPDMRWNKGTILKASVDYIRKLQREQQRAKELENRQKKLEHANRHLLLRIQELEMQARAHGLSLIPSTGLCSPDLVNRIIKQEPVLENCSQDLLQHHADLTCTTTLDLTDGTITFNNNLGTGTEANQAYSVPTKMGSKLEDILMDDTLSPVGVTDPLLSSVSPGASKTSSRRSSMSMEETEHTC

The assay has as its target Microphthalmia-associated transcription factor (Homo sapiens) (UniProt O75030). Put plainly: MITF inhibitors, primary screen, biochemical, AlphaScreen, human (AID 1259374).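 Further: 0% = vehicle wells with protein.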 As to conditions: AlphaScreen MITF homodimerization, bead proximity signal; at 2.6 µM; active compounds read high. A general note: In Alpha technology, singlet oxygen from a donor bead excites a nearby acceptor bead.
For `CCOc1ccccc1N(CC(=O)NC(C)(C)CC)C(=O)CCC(=O)Nc1nccs1`, the inhibition was -1.1%.
In the case of `CCC(C)C(=O)NCc1nnc2n1CCN(Cc1cccnc1)CC2` (stereo not drawn) it was 0.14%.
As for `Cc1cccc(NC(=O)C(c2ccccc2)N2CCOCC2)c1` (stereo not drawn), the inhibition is 2.38%.
The same measure for `CCOCc1nnc(NC(=O)C2CC(=O)N(c3ccc(C)cc3)C2)s1` (stereo not drawn): 9.92%; for `CN1CCN(c2cc(NCCCC(=O)O)c3c4c(onc24)-c2ccccc2C3=O)CC1`: 10.3%.
In the case of `Cc1cc(C(C)(C)C)ccc1OCCN1CCNCC1` it was 52.3% (active); in that of `CN(C)c1ccc(C2/C(=C(/O)c3ccccc3)C(=O)C(=O)N2CCO)cc1` (stereo not drawn), -0.75%; in that of `CCN(CC)S(=O)(=O)c1ccc(C(=O)NCCO)cc1`, -0.2%.
In the case of `Cc1ccnc(NC(c2ccccc2Cl)c2ccc3cccnc3c2O)c1` (stereo not drawn) it was 22.3%; in that of `CCCN1CCC(N2CCN(c3cccc(Cl)c3)CC2)CC1`, 15%.
As to `COc1cccc(/C=N/NC(=O)COc2cccc(Cl)c2)c1`, the inhibition was 1.05%.
The same measure for `CC1CCN(c2cc(NCC(=O)O)c3c4c(onc24)-c2ccccc2C3=O)CC1`: 51.3% (active); for `C=CCc1ccc(OCCN2CC(C)OC(C)C2)c(OC)c1` (stereo not drawn): 34.3%.
Regarding `COc1ccc2[nH]c3c(c2c1)CCOC31CCN(C(=O)N[C@@H](C)c2ccccc2)CC1`, the inhibition is -20.6%.
For the compound `CCN(C(=O)Cc1nc(N)n[nH]1)C1(C(=O)Nc2ccccc2)CCCCC1`, the inhibition is 68.5% (active).
In the case of `COc1cccc(Nc2nnc(Cc3ccc(Cl)cc3)c(=O)[nH]2)c1` it was 10.6%; in that of `FC(F)(F)c1cc(-c2cnc3c(NCc4cccnc4)nccn23)cc(C(F)(F)F)c1`, -11.6%.
In the case of `CCOC(=O)CSc1ccc(C(=O)N2CCN(Cc3ccc(OC)c(OC)c3OC)CC2)cc1[N+](=O)[O-]`, the inhibition is -5.49%.
For the compound `COc1ccc2c(c1)CC(C(=O)Nc1ccc(-c3cn[nH]c3)cc1OC(C)CN(C)C)CO2` (stereo not drawn), the inhibition is 13.3%.
The same measure for `Cc1ccc(/C=C2/C(=O)N(C)C(=S)N(c3ccccc3)C2=O)s1`: 23.2%; for `Cc1ccccc1-n1nc2c(c1NC(=O)C(C)Oc1ccccc1)CSC2` (stereo not drawn): 10.4%.
In the case of `O=C(c1ccccc1)N1CCN(CC(O)COc2cccc(Cl)c2)CC1` (stereo not drawn) it was -18.1%.
The same measure for `Clc1ccc(CN2CCc3nnc(C4CCCO4)n3CC2)cc1` (stereo not drawn): 9.36%; for `O=C(COc1ccccc1)NCc1cccnc1`: -5.7%.
For the compound `CCN(C(=O)c1ccc([N+](=O)[O-])cc1)c1ccccc1`, the inhibition was 1.44%.
In the case of `COc1ccc(CN2CCc3nnc(C4CCCO4)n3CC2)c(OC)c1OC` (stereo not drawn) it was -1.23%; in that of `Cc1nc2ccccn2c1/C(O)=C1\C(=O)C(=O)N(Cc2ccccc2)C1c1cccnc1` (stereo not drawn), 66.2% (active); in that of `O=S(=O)(NC1CCCC1)c1ccc(-c2ccc(S(=O)(=O)NC3CCCC3)cc2)cc1`, -2.79%.
In the case of `C=CCNC(=O)c1sc(=S)n2c1[nH]c(=O)c1ccc(C(=O)OC)cc12` it was 1.34%; in that of `Cc1ccc(-c2nn3c(C)nnc3s2)cc1NC(=O)COc1ccc(Cl)cc1C`, -9.16%; in that of `CCOC(=O)/C(C#N)=C/c1ccccc1OC`, -4.17%.
In the case of `O=C1c2ccccc2C(=O)N1CCSc1nc2sc3c(c2c(=O)n1-c1ccccc1)CCCC3` it was -1.49%; in that of `COc1ccc(OC)c(CN2CCN(Cc3ccccc3OC)CC2)c1`, 65.1% (active); in that of `Cc1c(Cl)cccc1NC(=S)NCC(c1cccnc1)N1CCOCC1` (stereo not drawn), 7.47%.
`NC(=O)CC[C@H](NC(=O)c1ccc(F)cc1)C(=O)OCC(=O)c1ccccc1`: the inhibition was 1.49%.
In the case of `Cc1nccn1CC(O)COc1ccc(Br)cc1` (stereo not drawn) it was 4.86%; in that of `CC12CCOCC1C2C(=O)Nc1ccc(N=Nc2ccccc2)cc1` (stereo not drawn), -6.59%.
In the case of `O=C(CCC(=O)OCc1ccc(Cl)cc1)Nc1ccc([N+](=O)[O-])cc1` it was 59.3% (active); in that of `CC(C)Nc1cc(N2CCC3(CC2)OCCO3)c2noc3c2c1C(=O)c1ccccc1-3`, 55.8% (active).
For the compound `COc1ccc(NC(=O)Cn2nnc(C(=O)Nc3cc(Cl)ccc3OC)c2N)cc1`, the inhibition was -3.11%.
The same measure for `NC(=O)N/N=C1\CCCCC1c1ccccc1` (stereo not drawn): -1.85%.
For `CC(C)C[C@@H]1NC(=O)[C@@H]2C[C@H](NC(=O)Nc3c(Cl)cccc3Cl)CN2C1=O`, the inhibition was 2.93%.
In the case of `NC(=O)c1c(NC(=O)CCC(=O)OCC(=O)Nc2ccccc2Cl)sc2c1CCC2` it was -2.18%.
In the case of `c1cc2c(cc1Cn1nnnc1CN1CCN(C3CCCC3)CC1)OCO2` it was 7.92%; in that of `Cc1c(C(=O)N2CCN(c3ccc(F)cc3)CC2)sc2ncn(CC(=O)N3CCC(C)CC3)c(=O)c12`, 9.34%.
The same measure for `OCCOCCN1CCN(Cc2ccc(Cl)cc2)CC1`: 82.7% (active).
In the case of `NS(=O)(=O)c1ccc(O)c2ccccc12`, the inhibition was 13.7%.
Regarding `C/C(CC(=O)Nc1ccc(Cl)cc1C)=N\NC(=O)c1ccc([N+](=O)[O-])c(Cl)c1`, the inhibition was 14%.
The same measure for `O=C(Nc1cccc(NC(=O)c2ccc(S(=O)(=O)N3CCOCC3)cc2)c1)c1ccc(S(=O)(=O)N2CCOCC2)cc1`: -11.6%; for `COc1cccc(-c2nc3cnccn3c2NC(C)(C)C)c1OC`: -9.88%.
In the case of `O=C1CCc2ccc(OCc3ccccc3F)cc21` it was 12.2%.
The same measure for `CN(C)/C=C/C=C/C=C1\CCC\C(=C/C=C/C=C/N(C)C)C1=O`: 98.9% (active).
With `COC(=O)c1ccccc1NC(=O)CC1Nc2cc(C)c(C)cc2NC1=O` (stereo not drawn), the inhibition is 6.95%.
The same measure for `c1cc2c(cc1CNc1nc(Nc3ccc(N4CCOCC4)cc3)c3ncn(C4CCCCC4)c3n1)OCO2`: 53.1% (active); for `COc1cc(/C=N/n2c(-c3ccncc3)n[nH]c2=S)cc(OC)c1OC(C)=O`: 6.48%.
The same measure for `CCN(CC)S(=O)(=O)c1ccc(-c2csc(N3N=C(c4cccc([N+](=O)[O-])c4)CC3c3ccc(F)cc3)n2)cc1` (stereo not drawn): 3.98%; for `COC(=O)c1ccc(NC(=O)/C(=C\c2ccco2)NC(=O)c2ccccc2Cl)cc1`: -0.56%; for `Cc1cccc(CSc2n[nH]c(=O)[nH]c2=O)c1`: 58.5% (active).
Turning to `COc1cccc(CNCc2ccc(Br)cc2)c1OC`, the inhibition is 12.2%.
The same measure for `O=C1Nc2cc(C(=O)O)ccc2S/C1=C/c1ccccc1Cl`: 2.94%.
The same measure for `Cc1cc(OCCCN2CCN(Cc3ccccc3)CC2)ccc1[N+](=O)[O-]`: 69.8% (active).
The same measure for `c1ccc2cc(OCCOCCN3CCOCC3)ccc2c1`: 12.8%; for `CC(=O)N1CCc2cc(Br)cc(S(=O)(=O)N3CCN(Cc4ccccc4)CC3)c21`: 13.2%.
With `Oc1c(C(c2ccccn2)N2CCOCC2)ccc2cccnc12` (stereo not drawn), the inhibition was 75.7% (active).
In the case of `CCc1cccc(CC)c1-n1c(CNC(=O)Cc2ccccc2)nnc1SCC(=O)Nc1ccc(OC)cc1` it was -9.51%; in that of `CCCS(=O)(=O)N1CCN(C(=O)c2cccs2)CC1`, 16.3%.
The same measure for `COc1ccc(C(=O)N2CCN(Cc3cc(OC)c(OC)cc3OC)CC2)cc1`: -7.92%; for `Cc1cc(-c2cnc(N3CCCCC3)nc2C2CCNCC2)on1`: -11%; for `CCCCCCC1CCC(C(=O)Oc2ccc(C(=O)OCC)cc2)CC1` (stereo not drawn): 7.45%.
The same measure for `CCCCCOc1ccc(OC(=O)c2ccc(-c3ccc(CCC)cn3)cc2)cc1`: 57.3% (active); for `COc1ccc(CCNC(=S)NCCCn2ccnc2)cc1`: 8.73%; for `Cn1c(=O)oc2cc(S(=O)(=O)N3CCC(C(=O)NCCC4=CCCCC4)CC3)ccc21`: -12.8%.
For the compound `CCCNC(=O)N1CCCC(N2CCN(Cc3ccc4c(c3)OCO4)CC2)C1` (stereo not drawn), the inhibition is 12.8%.
`NC(=O)c1ccccc1NC(=O)CNCc1ccco1`: the inhibition is -15.5%.
In the case of `COc1ccc(-c2nc3ccccc3[nH]2)cc1OC` it was 10.1%; in that of `COC(=O)CSCC(=O)Nc1cc(C(F)(F)F)ccc1Cl`, 3.79%.
The same measure for `O=C1NC(c2ccccc2[N+](=O)[O-])C(C(=O)c2cccs2)C(O)(C(F)(F)F)N1` (stereo not drawn): 58.9% (active); for `Cc1ccc(NC(=O)CSCC(=O)Nc2ccccc2F)cc1C`: 4.24%; for `CC(C)NC(=O)Cn1nc(SCc2ccccn2)nc1N`: 2.01%.
In the case of `O=S(=O)(c1ccc(Cl)cc1)N1CCc2ccccc2C1` it was 10.1%.
As for `Cc1ccc(C2SCC(=O)N2c2ccc(C)cc2)cc1` (stereo not drawn), the inhibition was 7.57%.
Regarding `O=[N+]([O-])c1cnc(N2CCN(Cc3ccccc3)CC2)c([N+](=O)[O-])c1`, the inhibition is -6.34%.
As for `O=C(c1cccc(Cl)c1)N1CCN(Cc2cccnc2)CC1`, the inhibition was 59.4% (active).
In the case of `COc1ccc(OC)c(CN2CCC(C(=O)NCC(C)C)CC2)c1` it was 10.5%; in that of `CC(C)C(c1nnnn1C(C)C)N1CCN(c2ccccc2F)CC1` (stereo not drawn), 7.59%.
On to `CSc1ccc(CN2CCN(S(=O)(=O)c3ccc([N+](=O)[O-])cc3)CC2)cc1`, for which the inhibition was 53.2% (active).
The same measure for `Cc1ccc(/C=C2\SC(=S)N(c3cccc(O)c3)C2=O)o1`: 13.4%.
For the compound `CN(C)c1cc(NCCN2CCC3(CC2)OCCO3)c2c3c(onc13)-c1ccccc1C2=O`, the inhibition is 50.7% (active).
In the case of `Cc1cc(S(=O)(=O)NCc2ccc3c(c2)OCO3)ccc1-n1cnnn1`, the inhibition is 11.8%.
The same measure for `O=c1c2ccccc2nc(/C=C\c2ccc(F)c(F)c2)n1-c1ccc(Cl)cc1[N+](=O)[O-]`: 1.53%; for `CCc1ccc(OCCCCn2ccnc2)cc1`: 62.2% (active).
The same measure for `COc1ccc(CN2CCCCC2)c(OC)c1`: -6.28%; for `O=C(CN1C(=O)CCC1=O)Nc1ccc(O)c(-c2nc3ccccc3s2)c1`: 0.38%.

The inhibition is the change of the read-out against control, counted positive when it falls.
